The text below walks through data of PubChem BioAssay.

Each structure is given as a SMILES string. “And” between values parts separate entries of the source, which are not always exact repeats. Identical values can stand only once. The source made the active and inactive calls.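 How the source made its calls, unless noted: active means thallium flux through the channel raised or lowered by more than 3 SD from vehicle-only wells, actives on both sides; inactive means the rest.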

Experiment [1] in a line: polyglutamine-triggered caspase-3 activation inhibitors, cell-based (AID 1583). To be noted: polyglutamine-induced caspase-3 activation, cell assay; stronger effect = higher value;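 tested at 10 µM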.
Experiment [2] can be described thus: suppressors of polyQ aggregation in yeast, 75Q-TubU reporter (AID 1593). Conditions: Yeast 75Q polyglutamine aggregation reporter.
Experiment [3] in a line: inhibitors of mitochondrial cytochrome c release, biochemical, purified mitochondria (AID 1603).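 Further: mouse liver mitochondria challenged with calcium chloride; signal normalized to the plate average as 100%.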 Conditions: stronger effect = lower value.
Experiment [4] can be described thus: inhibitors of polyQ protein aggregation (AID 1604). To be noted: polyglutamine-induced protein aggregation inhibition assay; stronger effect = higher value; tested at 2.5 µM.
Experiment [5] is described as follows: enhancers of glutamate uptake in motor neurons, MN-1 cell line (AID 1612).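 Further: tested at 1 µM final; 0% = mean of DMSO vehicle wells on each plate; positive means more glutamate uptake than control and negative means less.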 Conditions: MN-1 motor neuron cells, stronger effect = higher value.
Experiment [6] in a line: Cy5 fluorescence interference with SSB-bound oligo, artefact control for HCV NS3 helicase inhibitor project, biochemical, NIH Clinical Collection, E. coli SSB (AID 743268; call rule not given here).
In experiment [7] the test system is Hepatitis C virus NS3 helicase. As to the kind of experiment: HCV NS3 helicase inhibitors, primary screen, biochemical, fluorescence polarization, NIH Clinical Collection (AID 743270; call rule not given here). Conditions: NS3 helicase binding to Cy5-dT15 DNA, stronger effect = higher value, concentration not given here. Background: Fluorescence polarisation rises when a labelled molecule tumbles more slowly, as on binding a larger partner.

Experiment [8] addresses Single-stranded DNA-binding protein (Escherichia coli (strain K12)) (UniProt P0AGE0). Put plainly: E. coli SSB displacement from DNA, counter-screen for HCV NS3 helicase inhibitor project, biochemical, fluorescence polarization, NIH Clinical Collection (AID 743271; in the data active means inhibition above about 28%). Conditions: stronger effect = higher value, concentration not given here. In general terms: Counterscreens check selectivity or assay interference.

The nature of experiment [9]: fluorescence interference in NS3h assay format, artefact control for HCV NS3 helicase inhibitor project, biochemical, NIH Clinical Collection (AID 743272; call rule not given here;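 further: HCV NS3 helicase with a Cy5 labelled single stranded DNA probe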). To be noted: fluorescence interference counterscreen, stronger effect = lower value.
Experiment [10] deals with F380Y/beta4. As to the kind of experiment: modulators of BK channel variants, profiling panel, selectivity assay, cell-based, U2OS BacMam, thallium flux, beta subunits (AID 1259406).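 Further: initial slope of Thallos dye fluorescence rise after thallium is added; log ratio against the mean of 0.3% DMSO vehicle wells on the same plate.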 Conditions: at 30 µM.
The target of experiment [11] is Calcium-activated potassium channel subunit alpha-1 (Homo sapiens) + Leucine-rich repeat-containing protein 26 (Homo sapiens) (UniProt Q12791+Q2I0M4). Described as above. To be noted: F380Y/Slo1WT/gamma1, at 30 µM.
Chain of Calcium-activated potassium channel subunit alpha-1 (Homo sapiens) + Leucine-rich repeat-containing protein 26 (Homo sapiens) (Q2I0M4 whole entry, looked up, one chain of several): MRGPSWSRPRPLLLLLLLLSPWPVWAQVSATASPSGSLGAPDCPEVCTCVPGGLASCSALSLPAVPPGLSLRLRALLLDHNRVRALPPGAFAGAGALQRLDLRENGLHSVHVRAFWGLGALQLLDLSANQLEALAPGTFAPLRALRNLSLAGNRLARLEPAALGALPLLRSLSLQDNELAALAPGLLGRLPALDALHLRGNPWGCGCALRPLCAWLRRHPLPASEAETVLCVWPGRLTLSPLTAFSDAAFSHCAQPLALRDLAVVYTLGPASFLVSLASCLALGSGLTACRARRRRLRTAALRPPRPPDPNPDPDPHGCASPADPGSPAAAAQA
Experiment [12] relates to R275C. The description is as above. To be noted: at 30 µM.
Experiment [13] has as its system R275C/beta1. The description is as above. To be noted: at 30 µM.
For experiment [14], the system named is R275C/beta2Delta. The description is as above. Conditions: at 30 µM.
For experiment [15], the system named is R275C/beta4. The experiment is described as above. Conditions: at 30 µM.
Experiment [16] relates to R275C/Slo1WT/beta2. The experiment is described as above. To be noted: at 30 µM.
Experiment [17] can be described thus: viability rescue of complex I mutant cybrids, primary screen, cell-based, galactose medium, ATP luminescence (AID 1645843;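 active means z-score of at least 1.8 in each of two replicates, scored against plate mean and spread of sample wells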;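 further: positive z means more ATP and so rescue of galactose-driven cybrid death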). Conditions: complex I mutant cybrid cells, 72 h, stronger effect = higher value.
Experiment [18] can be described thus: LFS_MB_P medulloblastoma growth inhibition, cell-based, chromothripsis tumors, cisplatin or BGB combos (AID 1671449; in the data active means inhibition above about 80%;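 further: cells exposed for 96 hours; 0% = vehicle DMSO and 100% = killing by high DMSO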). To be noted: LFS_MB_P medulloblastoma cells.
Experiment [19] can be described thus: HDN33 neuroblastoma growth inhibition, cell-based, chromothripsis tumors, cisplatin or BGB combos (AID 1671450; in the data active means inhibition above about 80%;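 further: cells exposed to compound for four days; 0% = vehicle DMSO and 100% = cell killing by high DMSO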). Conditions: HDN33 neuroblastoma cells, stronger effect = higher value.
Experiment [20] can be described thus: HTB85 osteosarcoma cell growth inhibition, synergistic combos for chromothripsis tumors, BGB or cisplatin IC20 combos (AID 1671453; in the data active means inhibition above about 80%;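 further: cells exposed for 96 hours before readout; 0% = vehicle DMSO and 100% = high DMSO killing control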). To be noted: HTB85 osteosarcoma cells, drug combinations, stronger effect = higher value.

As to `CC(C)NCC(O)c1ccc(O)c(O)c1` (stereo not given), the inhibition in [1] is 19.5%; in [7] it was -5% (inactive); in [8], -0.48% (inactive). Moreover, in experiment [2], the score is 1.1. Besides, the cytochrome c release ratio in experiment [3] amounted to 0.68. This molecule also had an inhibition of aggregation in experiment [4] of 84.7%. Moreover, the glutamate uptake change in experiment [5] is -0.29%. Moreover, the fluorescence ratio in experiment [6] is 1.01 (inactive); in experiment [9] it was 0.95 (inactive). In addition, the log fold change Tl+ flux in experiment [10] is 0.0647 (inactive); in experiment [11] it was -0.00786 (inactive); in experiment [12] it was 0.0272 (inactive); in experiment [13] it was -0.0419 (inactive); in [14], 0.00121 (inactive); in [15], 0.0195 (inactive). In addition, the log fold change Tl+ flux in experiment [16] is -0.00526 (inactive).
As to `CN(C)CCCN1c2ccccc2CCc2ccc(Cl)cc21`, the inhibition in [1] is -18.9%; in experiment [7], -3.18% (inactive); in [8], 0.29% (inactive). In experiment [2], this molecule came in with a score of 0.98. Also, the cytochrome c release ratio in experiment [3] came out at 1.15. In addition, the inhibition of aggregation in experiment [4] was 66.7%. Besides, the glutamate uptake change in experiment [5] stood at 6.78%. Also, the fluorescence ratio in experiment [6] and in experiment [9] was 1 (inactive) throughout. Further, the z-score in experiment [17] is -1.52 (inactive) and -1.25 (inactive) and -0.78 (inactive). The log fold change Tl+ flux in experiment [10] was 0.151 (active); in experiment [11], -0.0105 (inactive); in experiment [12], 0.0284 (inactive); in experiment [13], 0.00748 (inactive); in experiment [14], -0.0594 (inactive); in [15] it was 0.278 (active). The log fold change Tl+ flux in experiment [16] is -0.0809 (inactive).
As to `O=C1CCC(N2C(=O)c3ccccc3C2=O)C(=O)N1` (stereo not given), the figures for the inhibition in experiment [1], in experiment [7] and in experiment [8] were 8.81%, -1.36% (inactive) and -1.24% (inactive), respectively. This molecule yielded a score in [2] of 1.27. Also, the cytochrome c release ratio in [3] was 1.09. In addition, the inhibition of aggregation in [4] was 81%. Also, in [5], the glutamate uptake change was -12.1%. Further, the fluorescence ratio is 1.04 (inactive) in experiment [6] and 0.99 (inactive) in experiment [9]. The log fold change Tl+ flux in [10] was 0.0329 (inactive); in experiment [11] it was -0.00962 (inactive); in [12], 0.0291 (inactive); in [13] it was -0.0697 (inactive); in experiment [14] it was 0.0347 (inactive); in [15], -0.108 (inactive). In [16], the log fold change Tl+ flux was -0.0685 (inactive).
As to `CCN(CC)CCCC(C)Nc1c2ccc(Cl)cc2nc2ccc(OC)cc12` (stereo not given), the inhibition in experiment [1] is -263%; in experiment [18] (at 0.5 µM, stronger effect = higher value), -9.53% (inactive); in experiment [18] (measured here: combination with BGB IC20, at 0.005 µM), 13.9%; in [18] (measured here: combination with BGB IC40, at 0.005 µM), 18.9%; in experiment [18] (measured here: combination with BGB IC40, at 0.05 µM), 6.94%; in experiment [18] (measured here: combination with cisplatin, at 0.5 µM, stronger effect = higher value), -29.9%. Further, the inhibition in experiment [18] (measured here: combination with cisplatin, at 5 µM, stronger effect = higher value) is 113%; in [19] (BGB combo, at 5 µM), 99.8%; in [19] (at 0.5 µM), -12.9% (inactive); in experiment [19] (cisplatin combo, at 5 µM), 99.8%; in [19] (measured here: with BGB IC20 combination, at 0.5 µM) it was -9.01%; in experiment [19] (measured here: with cisplatin IC20 combination, at 0.5 µM) it was -29.7%. The inhibition in experiment [19] (single agent, at 5 µM) is 99.8%; in experiment [20] (at 0.5 µM), -23.3% (inactive); in experiment [20] (measured here: with BGB IC20, at 0.5 µM), -27.3%; in [20] (measured here: with BGB IC20, at 5 µM) it was 99.8%; in experiment [20] (measured here: with cisplatin IC20, at 0.5 µM) it was -38%; in experiment [20] (measured here: with cisplatin IC20, at 5 µM) it was 99.9%. In addition, the inhibition in experiment [20] (single agent, at 5 µM) came out at 99.9%. Also, the score in experiment [2] is 0.79. In addition, the cytochrome c release ratio in experiment [3] was 1.44. This molecule also gave an inhibition of aggregation in [4] of 77.3%. Besides, in experiment [5], the glutamate uptake change is 2.03%. In addition, the z-score in experiment [17] was -1.35 (inactive) and -2.13 (inactive).
With `CCN(CC)CCCC(C)Nc1ccnc2cc(Cl)ccc12` (stereo not given), the inhibition in experiment [1] was found to be 9.86%. In experiment [2], this molecule yielded a score of 1.1. Moreover, in [3], the cytochrome c release ratio stood at 1.15. For the same molecule, in [4], the inhibition of aggregation was found to be 68.5%. Also, the glutamate uptake change in [5] was -7.63%. In addition, in experiment [17], the z-score was -1.02 (inactive) and -1.18 (inactive).
In the case of `c1ccc([C@H]2CN3CCSC3=N2)cc1`, the inhibition in experiment [1] came to 60.8%. The molecule further yielded a score in [2] of 1.41. Further, the cytochrome c release ratio in [3] was found to be 0.88. In addition, the inhibition of aggregation in [4] amounted to 72.2%. Moreover, the glutamate uptake change in experiment [5] came to 4.54%. For the same molecule, in [17], the z-score was 0.83 (inactive) and -0.1 (inactive).

Broadly, the inhibition is the change of the read-out against control, counted positive when it falls.
